# Source: PubChem BioAssay AID1347426 (Functional Genomics Laboratory (NCATS/FGL), 2020)
# About 1,400 (4.5%) of roughly 31,000 sequences were called active.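 Rule for the calls: active = median seed-adjusted z-score above 1 or below -1; inactive = the rest.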 The full list was thinned out, with actives kept by preference.
# Experiment: Novel Modifiers of Survival Motor Neuron (SMN) Protein: Gene Identification via Genome-wide siRNA Screen;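 note: luminescence tracks full-length SMN protein made from the SMN2 reporter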
# Conditions: HEK293T SMN2-luciferase reporter, siRNA knockdown, 72 h; actives lie on both sides
# Procedure, shortened: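 siRNA screen, 10418 genes ×3 siRNAs; 1 pmol/well, lipid reverse transfection into HEK293T SMN2-luc reporter line. 72 h, 37 °C, 5% CO2; ONE-Glo readout. Data: neg-ctrl normalized, log10, MAD; hit = MAD >1.0 or < -1.0.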
row,Sequence,median seed-adjusted z-score
1,GGUUGACAGUGUGCCUAAATT against NRIP1,0.789 (inactive)
2,GCGAGAGUCUGCAUAGGUATT against GRIN2D,-0.135 (inactive)
3,CAGGCGCCUGAAGUACAUATT against SLC35A2,1.06 (active)
4,AGUACAACCUGGUGACGCATT against ZNF710,0 (inactive)
5,CCAUAUAAGUUUACGUUUATT against TM9SF2,1.09 (active)
6,GCAAAACCCUGGAAGGAUATT against KCTD11,0.374 (inactive)
7,GGAUAGUGAGGAUAAGGAATT against PPP1R15A,0.539 (inactive)
8,CCCAGACUCUAGAUAGACATT against SULT1C3,-0.731 (inactive)
9,GGACAAAGUCUUAACAAAATT against SLC30A10,0.523 (inactive)
10,CAGUUUCAACUUUAUCAGATT against RNF144B,0.642 (inactive)
11,GCAUUUCCCAAGACGUGGATT against ZFYVE28,0.0678 (inactive)
12,GAGAGUAAAUAUGCGAAUATT against ATP8B1,0.357 (inactive)
13,GAAUUACUCUGCCUCUAAATT against TAF7,-0.593 (inactive)
14,CACUCGCAGUUAAUAUCAUTT against AZIN1,-1.14 (active)
15,GGACCACAAGGGAAUACAATT against KHDRBS1,0.0916 (inactive)
16,CUAUGUCGUUGAAAACCAUTT against KCNE1,-0.347 (inactive)
17,GAAUCAAGACAAACCCGAATT against TTN,0.872 (inactive)
18,CCAUGUUUCUCAUUAGUGUTT against NTSR1,-1.1 (active)
19,GACCGGAUAUGGGCUAUAATT against NEK7,0 (inactive)
20,CCUGUACGAUGAGAUAGAATT against CYFIP2,-0.322 (inactive)
21,UCUUCACCGUGUGCCUAGATT against CRAT,-1.42 (active)
22,CGAUUUGAAGGUCCAUAUATT against DNAJC2,-0.0357 (inactive)

row,Sequence,median seed-adjusted z-score
1,UGGACAACUUUGUACCUAATT against EBP,0.017 (inactive)
2,CGAACGAAGAAGAGCCGAATT against NFATC2,0.183 (inactive)
3,AGAACAUCAUCGCGCGGGATT against FOXB1,0.223 (inactive)
4,ACAACCCUCUUAAAACUAATT against IGF2,-0.0306 (inactive)
5,GCAAGAUUAGACAUACUGATT against PSMC6,-0.578 (inactive)
6,GGAUCCCGCUGCACAAGUUTT against CTSD,-0.282 (inactive)
7,CCGCUAAUGUUCAAGGACATT against UNC5B,-0.0207 (inactive)
8,GAGCGAGACAUAAAAUAUUTT against ZNF257,0.306 (inactive)
9,GAUCGGCACUUACACCUGUTT against OPHN1,0.692 (inactive)
10,AACCUAUAAUGAGGAUGUATT against ZNRF2,0 (inactive)
11,CCAUGUCAGUCCUAGGAAATT against ATRIP,0.353 (inactive)
12,CCUUCAAGGUCAACGUGUATT against KCNH3,-0.509 (inactive)
13,GGUCCGCAAAGGCUUCUGATT against VWA1,0.289 (inactive)
14,GAACAUCUCUUGUGGUAUUTT against SLC22A16,0.0878 (inactive)
15,GGUCUACGUGAACAACUCUTT against KCNMB4,0 (inactive)
16,GAAACCAUCCAAUCCAAGATT against TXNDC2,-1.29 (active)
17,CACUGUAACGACUUCCUUATT against CCIN,0.0472 (inactive)
18,CACCGUGUUUGACAACUAUTT against RAC2,-0.596 (inactive)
19,CGAUAUCUGACGCAGCUAATT against RPS6KA2,0.139 (inactive)
20,GCAACAUCGUGUUCUUGAATT against GAL3ST1,0.263 (inactive)
21,CGAUGUCUAGAGAACAGCATT against LAMB1,1.07 (active)
22,GGACCUAUGAGCAACGAAATT against ATP1A4,0.116 (inactive)

row,Sequence,median seed-adjusted z-score
1,CUAUGGACAUGUCAAUUGUTT against CCNA2,0.136 (inactive)
2,GGAUGGAACUUUACCCUCATT against MKL2,-0.863 (inactive)
3,CAUUGGAAUUCUUUCAAUATT against APTX,-0.131 (inactive)
4,CUAUCACCUGGACUGUAUATT against RNF11,-0.365 (inactive)
5,GGGUCUUACGAAUGCGGAATT against ZNF618,0.311 (inactive)
6,GAGUGGAAGUGUACCAACATT against HCFC1,1.47 (active)
7,CACUAGUUCUAUGACCAUUTT against IMPG1,-0.252 (inactive)
8,CCUUCUUCUGGAUACCGAUTT against ABCA9,-0.139 (inactive)
9,CCACCAAAGUUCACCCUGATT against LMNA,-0.409 (inactive)
10,GAAUGUCCCUUUAACUGCATT against NFXL1,0.118 (inactive)
11,GAACCAUGGAUGGUGAUAATT against ZNF287,0.0213 (inactive)
12,GCAUAAGAGGGAAUUCACATT against TAGLN,0.0485 (inactive)
13,GGGCGGUACUUUACAACUATT against KCTD9,1.31 (active)
14,GGACAUCGAAAAGUUAGUATT against MX2,-0.0346 (inactive)
15,GGUUAUGUAGUAACGAGUUTT against ALS2,0 (inactive)
16,GCGACUUUCUUGGUUUGCATT against SNX2,-0.569 (inactive)
17,GGACUUGCUCGGCUCUAUATT against CRKRS,-1.16 (active)
18,GGACUUACCUCAAUCAGAUTT against ZDHHC13,-0.381 (inactive)
19,GGUUCUGACAGACAAUGGATT against DPT,0.073 (inactive)
20,GCUCCUCAAAGGAUAUGAATT against CAB39L,0 (inactive)
21,CGCUGGACUUCGUCAAGAATT against KCNC4,-0.433 (inactive)
22,GGAAAGUCCUGUUUGAUCATT against RHBDL3,0.56 (inactive)

row,Sequence,median seed-adjusted z-score
1,GCCUGUCCCUAGCAUUGUUTT against CES2,-0.47 (inactive)
2,CGUCAGCGGUUUAGCUGGATT against SLC25A10,-0.571 (inactive)
3,AGACAAUUUGUAACUAGAATT against NEUROD2,-0.103 (inactive)
4,AGCUACAAUUUGAAAGAGATT against RNF144A,-0.185 (inactive)
5,GCAUGAUGGAUGUUGAUCATT against CCT5,0 (inactive)
6,GCUUCUACCCGGACGAAGATT against MYCN,0.00242 (inactive)
7,GGAAGUUGUUCAACGAGAUTT against MLPH,-1.2 (active)
8,CAAGCUCUUUGGUCAAGAATT against SNX4,-0.144 (inactive)
9,GUACAGACCUGAGAAUUCUTT against CTSL2,-1.04 (active)
10,CCAGUGCUGUCAGUACGAUTT against LY6G5B,-1.29 (active)
11,GGAGCAACAUUAUAGUCAATT against TGS1,-0.564 (inactive)
12,GGACAAAGUCCUAAAGAAATT against MGC21874,-0.354 (inactive)
13,GCUACUUCUCAGUUGCUAATT against NDST4,0.426 (inactive)
14,GCAUCAACAGUAAUGAGAATT against KRT39,0.161 (inactive)
15,CAGGUUAUCGUGUGAAGGATT against TNFRSF14,0 (inactive)
16,GACUCAAUGCUACUAUCAATT against ADAM32,1.75 (active)
17,CCUGAUGUCUUAUCUCAGATT against ZNF398,0.119 (inactive)
18,AAAAGACCGUCAACCCUUATT against A2BP1,1.17 (active)
19,CGUCUUCCUUGUGCGCCUATT against COL20A1,-0.0033 (inactive)
20,GCACGUACCGCUUCGAAAATT against SLC4A10,0.026 (inactive)
21,AGAUAGAAAUUGACUUUGATT against BRD3,0.633 (inactive)
22,GGGUAACCACUGACAUUCATT against SUPT5H,-4.02 (active)

row,Sequence,median seed-adjusted z-score
1,GCUAAUCCAUUUGAUGACATT against PYGO1,-1.23 (active)
2,GAAGCUUACAGAUUCGAUATT against CNTNAP2,-0.196 (inactive)
3,GGGUUAGACGGAUACAAGATT against LILRA2,-0.103 (inactive)
4,GAAUUUUGUGGUUACACUATT against POLR1D,-0.0409 (inactive)
5,CUACGAGAAUAAUUCGGAATT against THOC1,-3.04 (active)
6,GCAAGAUAACAAUUGAUAUTT against ANKRD30A,0.259 (inactive)
7,CGACUUGUUGUAUAAGUAUTT against DYNC1LI2,-0.491 (inactive)
8,CCAAGAAACUAACACGCUATT against PFKFB2,0.311 (inactive)
9,GCUCCAACCUCGAAGUAGATT against ACVR2B,0.824 (inactive)
10,AGAACUUGAUGCUCCGAGATT against ITGA7,0.13 (inactive)
11,CAGUGAAGAUAAAAUUCAATT against CRIP3,1.7 (active)
12,CGAAAGAGGCAAAUAUGAATT against CBX3,-0.893 (inactive)
13,CCAUGUUAGAAGCCCGGAATT against ZNF385D,-0.338 (inactive)
14,GGAACGCAGUCGGAUCUCATT against RHOU,-1.44 (active)
15,AGAUGUUCUUAAGACCAAATT against PACSIN2,0.73 (inactive)
16,GACCAGCAAUGCCUACGUATT against FLRT1,-0.00451 (inactive)
17,CCUUUACUUUCUAUAGAAATT against ZNF573,-0.169 (inactive)
18,CCAAGAUGCUCAGUCAUCATT against MAP4K1,0 (inactive)
19,CAAUCCAUGUCAUAGGGAATT against ZNF702,0.204 (inactive)
20,CAACGGCUUCUGUCAUUUATT against SUCLG1,-0.63 (inactive)
21,CAUCAAAUAUGACAACUUUTT against GALNTL4,0 (inactive)
